Source: PubChem BioAssay AID1053175 (ICCB-Longwood Screening Facility, Harvard Medical School, 2014)
Where “and” joins values, the source holds several entries; their conditions need not be identical. Equal entries are not always repeated. Hit rate of the full screen: of about 330,000 compounds, about 700 (0.21%) were called active.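 Rule for the calls: active = OD600 absorbance below the run mean of sample wells minus 3.6 SD, in any replicate (cut at about 0.56 in these data); inactive = the rest.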 The entries come from a sample that favours actives as a whole. Some structures have more than one record in an assay (separate samples or runs), and their calls can disagree.

Experiment: E. coli growth inhibition, primary screen, OD600 (AID 1053175)
Conditions: Escherichia coli growth, OD600, 23 h; stronger effect = lower value

Compound | OD600 absorbance
O=C(NN=Cc1cccc2ccccc12)c1cccnc1 | 0.676 (inactive)
CC(=O)c1c(C)n([O-])c2ccccc2[n+]1=O | 0.186 (active)
CCn1cc(C(=O)NCCC(=O)NCCO)c(=O)c2cc3c(cc21)OCO3 | 0.65 (inactive)
CN1CCN(CCC(=O)NN=Cc2cc([N+](=O)[O-])ccc2O)CC1 | 0.633 (inactive)
CC(=NNS(=O)(=O)c1ccc(Br)cc1)c1ccc(-n2ccnc2)cc1 | 0.734 (inactive)
Clc1cccc(Cl)c1C=NNc1nccs1 | 0.705 (inactive)
Nc1nnnn1N=Cc1ccc(O)cc1 | 0.733 (inactive)
COc1ccc(S(=O)(=O)ON=C2CCCc3ccccc32)cc1 | 0.751 (inactive)
Cc1cc(C)nc(NN=Cc2ccccc2OCc2ccccc2)n1 | 0.638 (inactive)
O=C(O)C1=CC(c2ccc(Br)cc2)CC(OCc2ccc(CO)cc2)O1 (configuration not stated) | 0.678 (inactive) and 0.676 (inactive)
Cc1c(C(=O)NC(C)C2CC3CCC2C3)cccc1[N+](=O)[O-] (configuration not stated) | 0.695 (inactive)
O=C(Nc1cccc(O)c1)c1ccc(C(=O)c2ccccc2)o1 | 0.71 (inactive)
Cc1ccc(CN(Cc2cccnc2)C(=S)Nc2cccc(Cl)c2C)cc1 | 0.672 (inactive)
Cc1ccc(C=NNC(=O)Cn2cnc3ccccc32)o1 | 0.676 (inactive)
O=C(CO)NN=Cc1cccc(Cl)c1Cl | 0.595 (inactive)
C=C[C@]1(C)CC(OC(=O)CSCCN(CC)CC)[C@]2(C)C(C)CC[C@]3(CCC(=O)C32)C(C)C1O (some centres not stated) | 0.499 (inactive) and 0.432 (active)
CC(=O)Nc1ccc(C(C)=NNC(=O)c2ccc(-c3ccccc3)cc2)cc1 | 0.685 (inactive)
CCOC1OC(C(=O)N2CCN(Cc3ccc4c(c3)OCO4)CC2)=CC(c2ccc(Br)cc2)C1CCCO (configuration not stated) | 0.677 (inactive) and 0.735 (inactive)
O=C(Nc1nnc(C2COc3ccccc3O2)o1)c1ccc(F)cc1 (configuration not stated) | 0.346 (active)

Compound | OD600 absorbance
O=C(O)COc1ccc(C=NNC(=O)c2cccc3ccccc23)cc1 | 0.692 (inactive)
O=C(Nc1cc(Cl)cc(Cl)c1)C(NCCCO)c1ccccc1 (configuration not stated) | 0.697 (inactive)
Cc1ccc(NC(=O)C=NOCC(=O)NCc2ccccc2Cl)cc1 | 0.705 (inactive)
O=C(NN=Cc1cccn1-c1cccc(C(=O)O)c1)Nc1ccccc1 | 0.627 (inactive)
CC1COc2ccccc2N1C(=O)c1ccc(F)cc1 (configuration not stated) | 0.65 (inactive)
COC(=O)NN=Cc1c[nH]c2ccccc12 | 0.738 (inactive)
CCSc1nsc(NC(=O)Nc2cccc(C(C)=O)c2)n1 | 0.575 (inactive)
O=C(NCc1ccccc1)C1=CC(c2ccccc2)CC(OCCCCO)O1 (configuration not stated) | 0.622 (inactive)
C#CCNC(=O)C1=CC(c2coc3ccccc3c2=O)CC(OCc2ccc(CO)cc2)O1 (configuration not stated) | 0.691 (inactive) and 0.72 (inactive)
O=C(O)c1csc(NN=Cc2ccc(Br)cc2)n1 | 0.677 (inactive)
c1ccc(Cc2ccc(OCCn3ccnc3)cc2)cc1 | 0.583 (inactive)
Cc1ccc(CN2CCN(CC(=O)NN=Cc3ccc(C)o3)CC2)cc1 | 0.613 (inactive)
O=C(NN=C/C(Br)=C\c1ccccc1)c1n[nH]c2c1CCC2 | 0.619 (inactive)
CCC1=C(OC(=O)N(CC)CC)N2C(=O)OC(=NCC(=O)OC)[C@]2(C)C2C1=CCC1C(=O)NC(=O)C12 (some centres not stated) | 0.617 (inactive)
C=Cc1ccc(C2=CC(=O)CC(c3ccc(OC)cc3)C2)cc1 (configuration not stated) | 0.663 (inactive)
C#CCOc1ccc(C=NNC(=O)c2cccnc2)cc1OCC | 0.679 (inactive)
S=c1[nH]nc(-c2ccncc2)n1N=Cc1ccccc1 | 0.705 (inactive)
CCc1c(Nc2ccccc2Cl)nc(N)[nH]c1=O | 0.475 (active)
COc1ccc(OC)c(C=Nn2c(-c3n[nH]c4c3CCC4)n[nH]c2=S)c1 | 0.697 (inactive)

Compound | OD600 absorbance
Cc1ccc2cc(C=NNC(=O)[C@@H]3CCCN3)c(Cl)nc2c1 | 0.699 (inactive)
O=C(Nc1ccc(Br)cn1)c1ccc([N+](=O)[O-])o1 | 0.518 (inactive)
COC(=O)c1ccc(C=NNC(=O)C2CC(=O)N(c3ccc(F)cc3)C2)cc1 (configuration not stated) | 0.657 (inactive)
Cc1c(Cl)cccc1NC(=S)N(Cc1ccccc1)Cc1cccnc1 | 0.58 (active)
O=C(NN=C1CC(c2ccccc2)Oc2ccccc21)c1ccc(O)cc1 (configuration not stated) | 0.541 (inactive)
CCNC(=S)NN=C(C)c1cc2ccccc2o1 | 0.669 (inactive)
COc1cc(C(=O)ON=C2C=CC(=O)C=C2C)cc(OC)c1OC | 0.685 (inactive)
C=CCc1cc(C)ccc1OCCCn1ccnc1 | 0.666 (inactive)
Cc1ccc(C2=[N+]([O-])C3(CCCCCC3=NNC(N)=S)N(O)C2(C)C)o1 (configuration not stated) | 0.771 (inactive)
O=C(CC(O)(C(F)(F)F)C(F)(F)F)Nc1ccc(Cl)c(Cl)c1 | 0.329 (active)
Cc1cccc(NC(=S)Nc2ccc3cn[nH]c3c2)c1 | 0.655 (inactive)
O=C(CC=NOCc1ccc([N+](=O)[O-])cc1)Nc1ccc(Br)cc1 | 0.631 (inactive)
CCCCn1c(C=NNc2nc3ccccc3[nH]2)nc2ccccc21 | 0.684 (inactive)
Fc1ccc(N2CCN(Cc3cnc(Oc4ccc(Br)cc4)s3)CC2)cc1 | 0.726 (inactive)
COc1cccc(C=NNC(=O)CSc2cccc3cccnc23)c1 | 0.635 (inactive)
Cc1ccc(C)c(-c2cc(C(=O)NN=Cc3cccnc3)c3ccccc3n2)c1 | 0.67 (inactive)
CC(=NNC(=O)c1ccccc1[N+](=O)[O-])c1c(O)cc(C)oc1=O | 0.635 (inactive)
Cc1ccc(NCC(=O)NN=Cc2ccc([N+](=O)[O-])o2)cc1 | 0.564 (inactive)
COc1cc(C=NNC(=O)c2ccc(=O)[nH]n2)cc(OC)c1OC | 0.774 (inactive)
